Screens (PubChem BioAssay)
CYP2C9 inhib: inhibitors of human CYP2C9. P11712. CYP2C9 Supersomes, luciferin-H conversion, luminescence. inhibition, % at 5 µM. 20% of 96,000 active. AID 777;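 active = blocking of liver enzyme CYP2C9 beyond about 50% at 5 µM, limit read from the data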
Target sequence (P11712 whole entry, looked up): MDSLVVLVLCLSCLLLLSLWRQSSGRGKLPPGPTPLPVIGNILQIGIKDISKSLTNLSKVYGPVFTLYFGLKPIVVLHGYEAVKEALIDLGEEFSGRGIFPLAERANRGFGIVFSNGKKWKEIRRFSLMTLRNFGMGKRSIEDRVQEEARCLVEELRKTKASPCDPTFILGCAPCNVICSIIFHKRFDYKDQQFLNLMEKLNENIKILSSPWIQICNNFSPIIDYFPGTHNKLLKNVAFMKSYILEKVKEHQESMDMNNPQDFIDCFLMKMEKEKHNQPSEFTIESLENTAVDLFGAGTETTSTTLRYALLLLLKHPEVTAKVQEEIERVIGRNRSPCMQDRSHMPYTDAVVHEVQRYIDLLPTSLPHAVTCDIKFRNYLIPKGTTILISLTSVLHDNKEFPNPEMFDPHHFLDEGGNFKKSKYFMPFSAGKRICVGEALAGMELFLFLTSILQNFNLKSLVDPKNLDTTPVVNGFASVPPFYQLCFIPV
CYP2C19 inhib: human CYP2C19 inhibition; inhibition, % at 5 µM; 21% of 96,000 active; CYP2C19 Supersomes, luciferin-H EGE luminescence, 30 min; P33261;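 active = CYP2C19 inhibition above a set limit at 5 µM in the primary screen, cut at about 50% in these data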;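 note: plate controls were negative control wells for no effect and 2.5 mM tranylcypromine positive control for full effect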
CYP2C9 activ: CYP2C9 (human) activation; recombinant CYP2C9, luciferin-H conversion, luminescence; active compounds read high; factor 1 = untreated enzyme, 0 = blocked; activation factor at 5 µM; 1.4% of 96,000 active;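 active = activation factor of 2 or more for CYP2C9 at a 5 µM dose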;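 note: 0 = sulfaphenazole-blocked wells and 1 = vehicle-only wells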
CYP2C19 act: activators of human cytochrome P450 2C19; 96,000 tested, under 10 active; recombinant CYP2C19, luciferin-H EGE luminescence; active compounds read high; 0 = fully inhibited enzyme, 1 = untreated enzyme; activation factor at 5 µM;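 active = activation factor of at least 2 at 5 µM in the primary screen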;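 note: 0 = wells with 2.5 mM tranylcypromine and 1 = vehicle-only wells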
Starred values were filed as active, the others as inactive. Rows were chosen to be rich in hits. Some 31% of all compounds tested hit in one or more screens of this group.

SMILES	CYP2C9 inhib	CYP2C19 inhib	CYP2C9 activ	CYP2C19 act
CCn1c(O)c(N=NC(=O)CNC(=O)/C=C/c2ccco2)c2ccccc21	65*	50*	0.4	0.5
Cc1cc(C)n(-c2nnc(C)n2/N=C/c2ccccc2OCc2ccccc2Cl)n1	52*	56*	0.5	0.4
O=C(CN1C(=O)c2cccc3cccc1c23)Nc1ccc2c(c1)OCO2	15	7	0.8	0.9
COc1ccc(CCCc2nnc(SCC(=O)Nc3cc(C)c(C)cc3Br)o2)cc1	83*	69*	0.2	0.3
CCOc1cc(NC(=S)NCCCN2CCOCC2)c(OCC)cc1NC(=O)CC(C)C	6	31	0.9	0.7
CC1CCN(S(=O)(=O)c2ccc(NC(=O)CSc3nnnn3C)cc2)CC1	-1	-2	1	1
CC(=O)Nc1ccc(C(=O)OCC(=O)N(Cc2ccccc2)C(C)(C)C)cc1	71*	79*	0.3	0.2
CN(C)CC(C)(C)CNC(=O)C1CCN(Cc2ccccc2O)CC1	11	4	0.9	1
Cn1c2c(c(=O)n(C)c1=O)C(c1cc3c(cc1Br)OCO3)CC(=O)N2 (stereo not given)	-2	-14	1	1.1
CCc1ccc(OCc2nnc(SCC(=O)NCc3ccco3)o2)cc1	-13	32	1.1	0.7
CC1=C(C(=O)OCC(C)C)C23C(=O)c4ccccc4C2(O1)OC(N)=C3C#N (stereo not given)	68*	86*	0.3	0.1
Cc1cccc(-c2ccc(C=Nc3c(C)n(C)n(-c4ccccc4)c3=O)o2)c1	19	16	0.8	0.8
COc1c2ccc(C(=O)NCc3cc(C(F)(F)F)cc(C(F)(F)F)c3)cc2nn1C	3	7	1	0.9
CN(Cc1ccccc1)C(=O)Nc1ccccc1	7	37	0.9	0.6
Cc1ccc(NC(=O)CN2C(=O)C(C)Oc3ccccc32)nc1 (stereo not given)	-3	10	1	0.9
Cc1cccc(C)c1-n1c(C)cc(/C=N/NC(N)=S)c1C	93*	91*	0.1	0.1
N#Cc1c(C(F)(F)F)cc(-c2ccccc2Cl)[nH]c1=O	86*	-8	0.1	1.1
O=C(Nc1cccc2ncccc12)c1cccnc1	-26	-7	1.3	1.1
CCCC(=O)Nc1ccc(Cl)c(NC(=O)c2cccnc2Cl)c1	8	2	0.9	1
Cc1ccccc1S(=O)(=O)c1c(C)cc(C)n(C(C)C)c1=O	7	47	0.9	0.5
CCn1c(C(O)c2ccccc2)nc2ccccc21 (stereo not given)	16	91*	0.8	0.1
O=C(O)c1cnc(-c2ccccc2)nc1Sc1ccccc1Cl	17	-8	0.8	1.1
N#CCCC12CCCCC1=Nc1ccccc12 (stereo not given)	8	5	0.9	0.9
CCCCC(=O)Nc1cccc(NC(=O)c2ccc3c(c2)OCO3)c1	49	21	0.5	0.8
CC1CCC(n2c(=S)[nH]c3ccccc3c2=O)CC1 (stereo not given)	23	34	0.8	0.7
SMILES	CYP2C9 inhib	CYP2C19 inhib	CYP2C9 activ	CYP2C19 act
COC(=O)c1[nH]c2ccc(C)cc2c1NC(=O)CN1CCN(C(=O)c2ccccc2)CC1	27	36	0.7	0.6
Cc1ccc(C(=O)C2CCN(CC(=O)Nc3ccc4c(c3)OCCO4)CC2)cc1	62*	23	0.4	0.8
CCOc1ccc(CN2C(=O)CCC2(C)C(=O)NCc2cccnc2)cc1 (stereo not given)	-11	-6	1.1	1.1
N#CCCN(C(=O)COC(=O)c1ccc2c(c1)NC(=O)CS2)c1ccc2c(c1)OCCO2	19	5	0.8	0.9
COc1ccc(CC(=O)NNC(=O)c2ccoc2C)cc1OC	-1	0	1	1
CC(C)n1nnnc1SCC(=O)Nc1ccccc1N1CCOCC1	38	56*	0.6	0.4
Cc1cc(C)nc(SCc2nnc(SCC(=O)N3CCCc4ccccc43)o2)n1	6	80*	0.9	0.2
O=C1C2CC=C(Cl)CC2C(=O)N1CCCCCCN1C(=O)C2CC=C(Cl)CC2C1=O (stereo not given)	82*	75*	0.2	0.3
O=C(O)/C=C/c1cn(-c2ncc(C(F)(F)F)cc2Cl)c2ccccc12	-3	-2	1	1
O=C(CS(=O)(=O)c1cn(Cc2ccc(Cl)cc2)c2ccccc12)N1CCCCC1	2	-14	1	1.1
O=C(NC(NC1CCS(=O)(=O)C1)C(=O)c1cccs1)c1ccccc1 (stereo not given)	69*	99*	0.3	0
CCc1cc2c(=O)c(-c3nc4ccccc4n3C)c(COCC(=O)O)oc2cc1OC(=O)C(C)(C)C	14	4	0.9	1
CCOc1cc(C2C(C(=O)N3CCCCC3)=C(C)NC3=C2C(=O)CCC3)cc(Br)c1O (stereo not given)	-2	6	1	0.9
Cn1c(=O)c2c(nc(SCCCO)n2Cc2ccccc2Cl)n(C)c1=O	54*	34	0.5	0.7
C=CCN1CC(c2nc3ccccc3n2Cc2cccc3ccccc23)CC1=O (stereo not given)	60*	35	0.4	0.7
COc1ccc(N2CCN(C(=O)Cc3cccs3)CC2)cc1	34	54*	0.7	0.5
O=C(Nc1ccccc1-c1ccccc1)c1ccc(NC(=O)c2ccco2)cc1	48	53*	0.5	0.5
Cc1ccccc1-c1ccc(Nc2ccc(N3CCOCC3)cc2)nn1	58*	35	0.4	0.6
N#Cc1c(NC(=O)CSc2nnc(-c3ccccc3O)n2-c2ccccc2)sc2c1CCCC2	67*	74*	0.3	0.3
CCCN(CCC)c1nc(N)c(C#N)c(CC#N)c1C#N	25	-4	0.8	1
COCCN(CC(=O)NCc1ccc(OC)cc1)C(=O)CCC(=O)Nc1nccs1	1	6	1	0.9
Cc1csc(SCC(=O)Nc2cccc(S(=O)(=O)N3CCCC3)c2)n1	78*	81*	0.2	0.2
Cc1ccc2nc(/C(C#N)=C\c3ccc([N+](=O)[O-])o3)[nH]c2c1	7	10	0.9	0.9
COc1ccc(-c2cc(-c3cccs3)c(C#N)c(SCC(=O)NCc3ccccc3OC)n2)cc1	40	17	0.6	0.8
CCCOc1ccc(C(=O)Nn2c(C)nc3ccccc3c2=O)cc1	46	3	0.5	1
SMILES	CYP2C9 inhib	CYP2C19 inhib	CYP2C9 activ	CYP2C19 act
COCCCNC(=S)NNC(=S)Nc1ccc(F)cc1F	41	26	0.6	0.7
CCOC(=O)C1=C(C)N=c2s/c(=C/c3ccco3)c(=O)n2C1c1cccc(OC)c1 (stereo not given)	35	17	0.6	0.8
Cc1cc(NC(=O)c2ccco2)ncc1NC(=O)Cc1ccccc1	10	2	0.9	1
COC(=O)CNC(=O)c1c(C)cc(=O)oc1C	-30	4	1.3	1
COc1cc(OC)c(-c2nn3c(C4CCCCC4)nnc3s2)cc1OC	85*	84*	0.1	0.2
O=C(Nc1ccccc1)c1ccc(CSc2ncccn2)cc1	43	44	0.6	0.6
CCOP(=O)(c1ccc(N(C)C)cc1)C(O)c1ccccc1 (stereo not given)	4	34	1	0.7
CCCc1nc(N2CCCC2)c(C#N)c2c1CCCC2	73*	43	0.3	0.6
O=C(CCCOc1ccccc1)Nc1nccs1	51*	86*	0.5	0.1
O=C(CCc1ccccc1)Nc1ccc(NC(=O)c2ccco2)cc1	82*	71*	0.2	0.3
